# Assay results published in publication PMC4336329 (PLoS ONE, 2015).
# In all, about 310,000 compounds went through this assay and about 14,000 (4.5%) showed an effect of 50% or more. The effect is printed as a negative number. Shown is part of a subset that was picked to be rich in strong results.
# Biological target: human ether-à-go-go-related gene (hERG) potassium channel (human, UniProt Q12809)
# Experiment: primary screen, population patch clamp on CHO cells stably expressing hERG; higher = less effect of the substance
# 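Note: peak tail current of the secondary pulse compared with the same well before compound.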
# Chain of human ether-à-go-go-related gene (hERG) potassium channel (Q12809 whole entry, looked up): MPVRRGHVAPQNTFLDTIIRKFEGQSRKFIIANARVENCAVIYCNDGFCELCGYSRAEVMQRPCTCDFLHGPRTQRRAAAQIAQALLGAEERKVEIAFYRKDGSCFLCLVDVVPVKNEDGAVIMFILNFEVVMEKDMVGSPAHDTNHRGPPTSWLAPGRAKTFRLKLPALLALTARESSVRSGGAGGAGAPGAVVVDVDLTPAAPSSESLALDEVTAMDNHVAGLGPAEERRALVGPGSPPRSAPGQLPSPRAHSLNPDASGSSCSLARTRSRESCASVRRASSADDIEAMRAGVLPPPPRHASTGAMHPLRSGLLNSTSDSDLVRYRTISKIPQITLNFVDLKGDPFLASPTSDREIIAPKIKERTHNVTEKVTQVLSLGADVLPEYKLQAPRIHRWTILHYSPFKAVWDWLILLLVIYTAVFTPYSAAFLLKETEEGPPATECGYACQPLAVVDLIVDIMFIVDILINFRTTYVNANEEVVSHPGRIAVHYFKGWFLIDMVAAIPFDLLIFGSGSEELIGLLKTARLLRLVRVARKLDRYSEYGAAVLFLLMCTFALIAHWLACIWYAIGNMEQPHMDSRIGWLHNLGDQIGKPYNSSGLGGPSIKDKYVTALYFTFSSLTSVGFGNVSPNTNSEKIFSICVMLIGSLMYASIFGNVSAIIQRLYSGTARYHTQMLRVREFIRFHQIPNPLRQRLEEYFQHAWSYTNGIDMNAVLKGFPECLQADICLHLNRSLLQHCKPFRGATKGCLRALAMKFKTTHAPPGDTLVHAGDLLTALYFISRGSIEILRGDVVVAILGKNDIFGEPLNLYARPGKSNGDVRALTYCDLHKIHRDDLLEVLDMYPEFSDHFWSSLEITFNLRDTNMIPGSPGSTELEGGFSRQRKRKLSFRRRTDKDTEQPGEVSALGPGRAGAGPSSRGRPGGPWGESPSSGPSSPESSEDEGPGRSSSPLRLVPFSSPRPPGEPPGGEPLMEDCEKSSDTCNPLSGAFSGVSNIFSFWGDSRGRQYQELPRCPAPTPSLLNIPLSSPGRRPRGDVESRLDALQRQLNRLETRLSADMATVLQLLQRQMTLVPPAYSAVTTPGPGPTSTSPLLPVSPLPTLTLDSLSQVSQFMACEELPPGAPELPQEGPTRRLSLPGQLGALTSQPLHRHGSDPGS
row,Structure (SMILES),"hERG current change (%, negative = inhibition) at 10uM [%]"
1,COc1ccc(-c2nc(Cn3c(SCc4cccc(F)c4)nc4ccncc43)c(C)o2)cc1OC,-62.4
2,Cc1cccc(NC(=O)c2c(O)c3ccccc3n(C)c2=O)c1,25.8
3,COc1cccc(Nc2nc(N)c([N+](=O)[O-])c(N3CCOCC3)n2)c1,-14.2
4,CCCn1c(SCCC(=O)O)nc2ccccc21,8.62
5,Cc1ccc(-n2cc(CNC(C)c3cnn(C)c3C)c(-c3ccc(F)cc3)n2)cc1 (centres unmarked),-30.7
6,Cc1c(C(=O)NCC(c2ccco2)N(C)C)oc2c(Cl)cccc12 (centres unmarked),-36.9
7,O=C(O)CC1(CC(=O)NCc2ccc(Cl)cc2)CCCCC1,8.75
8,Cc1ccc(-c2nnc(SCC(=O)Nc3sc(C)c(C)c3C#N)n2C)cc1,-54.1
9,Cc1ccccc1NC(=O)CSc1nc(-c2ccccc2)cc(=O)[nH]1,24.9
10,Cc1c(NC(=O)C(C)OC(=O)c2cc(Cl)ccc2O)c(=O)n(-c2ccccc2)n1C (centres unmarked),15.3
11,COc1ccc(CCn2c(=S)[nH]c3cc(C(=O)NCc4ccco4)ccc3c2=O)cc1OC,-1.08
12,COc1ccc(OC)c(/C=N/NC(=O)CSc2nnc(C)n2-c2ccccc2)c1,-12.4
13,Br.CCCCCCCCn1c2c(c(=N)c3c1CCC3)CCCC2,-76.1
14,O=C(CC1C(=O)NCCN1Cc1ccc(Cl)c(F)c1)NCCc1cccnc1 (centres unmarked),-12.7
15,CCOc1ccc(N2CC(C(=O)NCCN3C(=O)S/C(=C\c4cccnc4)C3=O)CC2=O)cc1 (centres unmarked),-0.149
16,CC1Sc2ccc(S(=O)(=O)N3CCC(C(=O)NCc4ccc(Cl)cc4)CC3)cc2NC1=O (centres unmarked),-5.58
17,Cc1nc2cc(CO)ccc2s1,9.23
18,COC(=O)N(NC(=O)C(O)(c1ccccc1)c1ccccc1)c1ccccc1,9.59
19,CCOc1ccc(OCC)c(NC(=O)C2CCN(c3ncccn3)CC2)c1,-30
20,O=C(c1ccc(Cn2c(=O)[nH]c3ccsc3c2=O)cc1)N1CCN(c2ccccc2)CC1,7.23
21,CC(C)=CCN1CCN(Cc2ccc(C#CC(C)(C)O)s2)CC1CCO (centres unmarked),-1.88
22,CCOC(=O)C1=C(C)N(C)C(=S)NC1c1ccc(Cl)cc1 (centres unmarked),-21.5
23,O=C(CCc1cccc(Cl)c1)NC1CCCN(Cc2ccccc2F)C1 (centres unmarked),-28.3
24,Cc1ncc(CN2CCN(Cc3ccccc3)C(CCO)C2)s1 (centres unmarked),1.08
25,O=C(NCc1ccncc1)c1cc(F)c(F)cc1Cl,14.2
26,O=C(c1cccc(F)c1)N1CCN(c2ccc([N+](=O)[O-])c(N3CCCCC3)c2)CC1,-6.87
27,Cc1oc(-c2cccc(C(F)(F)F)c2)nc1CN1CCOCC1,-3.32

row,Structure (SMILES),"hERG current change (%, negative = inhibition) at 10uM [%]"
1,O=C(Cc1ccc(Cl)cc1)c1c[nH]c(C(=O)NCc2cccnc2)c1,-0.756
2,O=C(CCn1nc(-c2ccccc2)ccc1=O)N1CCN(c2ccccn2)CC1,-53.1
3,COc1ccc(C(=O)NCc2cc(C)nc3ccccc23)cc1OC,-8.56
4,CCCn1c(=N)c(C#N)cc2c(=O)n3ccccc3nc21,-9.89
5,Cc1ccc(NC(=O)c2nc(C)n(-c3ccc([N+](=O)[O-])cc3)n2)cc1,-32.2
6,CCOC(=O)C1(CCOc2ccccc2)CCN(C2Cc3ccccc3C2)CC1,-53.4
7,Cc1ccc(Oc2ccc(OCC(=O)NC(C)C(=O)O)cc2)cc1 (centres unmarked),-25.1
8,CC(=O)c1cc(CN2CCN(CC=C(C)C)C(CCO)C2)cs1 (centres unmarked),16.3
9,CN(CCCNC(=O)CSc1cc(=O)n(C)c2cc(Cl)ccc12)Cc1ccccc1,-63.5
10,Cn1c(CN2CCN(C(=O)c3ccccc3)CC2)nc2cc([N+](=O)[O-])ccc21,-67.3
11,Cc1ccc(-c2cc(C(=O)OCC(=O)N(C)C3CCS(=O)(=O)C3)c3ccccc3n2)o1 (centres unmarked),-19.1
12,O=C(CS(=O)c1cccc(C(F)(F)F)c1)Nc1ccc(Cl)cc1Cl (centres unmarked),8.83
13,COc1ccc(N2CCN(S(=O)(=O)c3c(C)noc3/C=C/N(C)C)CC2)cc1,-0.914
14,O=C(CNC(=O)C1COc2ccccc2O1)N/N=C\c1ccccc1Cl (centres unmarked),4.64
15,CCOc1ccc2c(c1)-c1c(ssc1=S)C(C)(C)N2C,-3.7
16,Cc1cc(C)c2[nH]c(=O)c(CN(Cc3cccs3)C(=S)NCc3ccco3)cc2c1,-15.7
17,O=C(COC(=O)c1ccc(F)c(S(=O)(=O)N2CCOCC2)c1)c1ccc(Cl)cc1,-31.1
18,COC(=O)C1Sc2[nH]c(=O)sc2C(c2ccc(Cl)cc2)C1C(=O)OC (centres unmarked),-67
19,CC(=O)N1CCN(C(=O)c2cccc(S(=O)(=O)N3CCN(c4ccccc4)CC3)c2)CC1,-16.5
20,O=C(CNCc1ccccn1)Nc1cc(C(F)(F)F)ccc1N1CCOCC1.O=C(O)C(=O)O,-57.5
21,COc1ccc(-c2cc(=O)oc3cc(OC(C)C(=O)NCc4ccccn4)ccc23)cc1 (centres unmarked),-54.8
22,CN(CC(=O)Nc1ccccc1Br)C(=O)CN(C)C1CCCCC1,7.12
23,CCOc1ccccc1N1CCN(Cc2cc3c(cc2[N+](=O)[O-])OCO3)CC1,-20.6
24,Cc1oc(-c2ccccc2Cl)nc1CSCC(=O)N1CCCC1,-19.9
25,CCSc1nc2c(c(=O)[nH]1)C(C(C)C)C(C#N)=C(N)O2 (centres unmarked),5.71
26,COc1cc2c(cc1OC)CN(C(=O)c1cc(Cl)nc(Cl)c1)CC2,12.1
27,CCCc1cc(NCc2ccccn2)n2nc(C)c(-c3ccccc3)c2n1,4.77

row,Structure (SMILES),"hERG current change (%, negative = inhibition) at 10uM [%]"
1,Cc1ccc(CS(=O)(=O)c2ncc(Cl)c(C(=O)Nc3nnc(C(C)C)s3)n2)cc1,9.25
2,CC1(C)[C@H]2CC=C(CN3CCC(N4CCC(C(=O)N5CCCC5)CC4)CC3)[C@@H]1C2,-25.1
3,COc1ccccc1CNCC(O)(c1ccc(F)cc1)c1ccc(F)cc1,-68
4,COc1ccc(/C=N/NC(=O)CNC(=O)C2COc3ccccc3O2)cc1OC (centres unmarked),-15.7
5,Cc1ccc(S(=O)(=O)Nc2ccccc2C(=O)Nc2nc(-c3ccc(F)cc3)cs2)cc1,9.22
6,CC1CCCN(CCCNC(=O)c2nn(C)c3c2CSc2ccccc2-3)C1 (centres unmarked),-72.5
7,O=C(C#Cc1ccccc1)Nc1ccc(F)cc1,10.1
8,CCOc1ccc(Nc2ccc([N+](=O)[O-])c3nonc23)cc1,-53.9
9,CCCNC(=O)c1ccc(S(=O)(=O)c2ccc(OC)cc2)c([N+](=O)[O-])c1,-31.2
10,O=C1C2CSCN2C(=O)CN1CCCN1CCN(C(c2ccccc2)c2ccccc2)CC1 (centres unmarked),-53.6
11,COC(=O)c1c(C)[nH]c(C=O)c1-c1ccccc1,10.3
12,CCc1nn2c(=O)cc(COC(=O)c3cc(Cl)c(OC)c(OC)c3)nc2s1,-69.5
13,O=c1c(Cl)c(N2CCOCC2)cnn1-c1ncc(C(F)(F)F)cc1Cl,5.44
14,C/C(=C\c1ccc2c(c1)OCO2)C1Nc2cccc3cccc(c23)N1,16.8
15,CCOc1ccc(NC(=O)CSc2nnc(C)n2Cc2ccccc2)cc1,-16.4
16,CCc1ccc(NC(=O)COc2coc(CN3CCN(c4ccccc4)CC3)cc2=O)cc1,12.3
17,Cc1cc(NS(C)(=O)=O)c(=O)n(Cc2c(F)cccc2Cl)c1,8.86
18,CCC1CCCCN1CCCNC(=O)CNC(=O)c1nn(-c2ccc(OC)cc2)c(=O)c2ccccc12 (centres unmarked),-31.9
19,CCn1c(SCC(=O)Nc2cccc(NC(C)=O)c2)nnc1-c1ccco1,14.8
20,Nc1nnc(SCC(=O)Nc2cccc(S(=O)(=O)N3CCOCC3)c2)s1,24.1
21,CCN(CC)C(=O)Cn1cc(C(=O)C(=O)N2CCN(c3ccc([N+](=O)[O-])cc3)CC2)c2ccccc21,-65.8
22,COC(=O)c1cc(-c2ccc(NC(C)=O)cc2)nc2ccccc12,6.01
23,COC(=O)C(CCSC)NC(=O)c1cccc([N+](=O)[O-])c1 (centres unmarked),-12.1
24,COc1ccc(N2CCN(C(=O)CC34CC5CC(CC(C5)C3)C4)CC2)c([N+](=O)[O-])c1,0.229
25,Cc1ccc(S(=O)(=O)N2CCCCC2CCNC(=O)C(=O)NCC2CCCO2)cc1 (centres unmarked),-23.6
26,CN1CCN(C(=O)Nc2ccccc2)CC1.O=C(O)C(=O)O,23.2
